In PubChem BioAssay:
Several values for one entry are separate records, joined by “and”; a condition that tells them apart may be missing. Identical values can stand only once. Activity calls are given as the source filed them.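 Rule for the calls, unless noted: active = compounds whose cell count with miR-34 switched on is under 0.7 times the count with it off; inactive = the rest.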

Assays:
[1] = P. berghei load reduction in hepatocytes – cell-based, HepG2, luciferase luminescence, HepG2 viability, primary screen (AID 624349; in the data active = parasite load remaining mostly below about 12%, no sharp cut-off; inactive = mostly above about 10%;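 note: 100% = mean of DMSO negative control wells on the same plate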); settings: P. berghei liver stage in HepG2, luciferase luminescence, concentration not given here; parasite load remaining: stronger effect = lower value; viability: measured here: HepG2 viability without parasites
[2] = viability loss with induced miR-34 in A549 – imaging, A549 dox-inducible miR-34, nuclei and caspase counts, primary screen (AID 1347080); settings: A549 miR-34 inducible, Hoechst nuclei count, 48 h
[3] = MELAS cybrid and Rieske KO viability enhancers – cell-based, MELAS cybrids, Rieske KO mouse fibroblasts, CellTiter-Glo, primary screen (AID 1508586;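 active = mean z-score across replicates of 1.96 or higher in either the MELAS or the Rieske mutant cell line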;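 note: z relative to plate mean and SD of compound and empty wells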); settings: low glucose
[4] = target: NAD(+) hydrolase SARM1 (Homo sapiens) (UniProt Q6SZW1); assay: blocking NAD cleavage by SARM1 SAM-TIR – cell lysate, NAD-Glo luminescence (AID 1508614;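 active = compound whose remaining NAD level is above about 45 nM, limit read from the data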;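 note: higher remaining NAD means stronger inhibition of SARM1 NADase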); settings: SAM-TIR HEK293T lysate NADase, at 1 µM, stronger effect = higher value
Sequence of NAD(+) hydrolase SARM1 (Homo sapiens) (Q6SZW1 whole entry, looked up): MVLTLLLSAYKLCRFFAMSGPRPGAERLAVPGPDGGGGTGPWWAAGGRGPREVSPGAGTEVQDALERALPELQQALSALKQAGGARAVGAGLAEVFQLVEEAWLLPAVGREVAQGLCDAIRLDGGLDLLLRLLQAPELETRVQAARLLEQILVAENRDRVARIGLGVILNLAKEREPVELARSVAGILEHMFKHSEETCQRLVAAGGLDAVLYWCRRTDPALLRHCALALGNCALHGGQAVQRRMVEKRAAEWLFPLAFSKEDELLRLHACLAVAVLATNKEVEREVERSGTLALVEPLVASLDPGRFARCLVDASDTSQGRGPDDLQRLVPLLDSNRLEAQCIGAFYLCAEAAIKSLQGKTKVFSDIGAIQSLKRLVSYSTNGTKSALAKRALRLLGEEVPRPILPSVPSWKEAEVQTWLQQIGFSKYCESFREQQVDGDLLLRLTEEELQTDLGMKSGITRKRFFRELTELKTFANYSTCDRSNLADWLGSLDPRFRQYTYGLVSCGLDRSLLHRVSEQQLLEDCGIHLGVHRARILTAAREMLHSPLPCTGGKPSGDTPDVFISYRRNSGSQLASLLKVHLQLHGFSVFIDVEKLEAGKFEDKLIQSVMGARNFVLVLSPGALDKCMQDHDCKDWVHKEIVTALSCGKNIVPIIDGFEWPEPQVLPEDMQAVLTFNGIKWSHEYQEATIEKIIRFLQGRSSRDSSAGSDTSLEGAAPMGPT

[5] = galactose survival enhancers in mitochondrial complex I cybrids – cell-based, galactose medium, ATP luminescence, primary screen (AID 1645843;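 active = z-score of at least 1.8 in each of two replicates, scored against plate mean and spread of sample wells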;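 note: positive z means more ATP and so rescue of galactose-driven cybrid death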); settings: complex I mutant cybrid cells, 72 h, stronger effect = higher value
[6] = stronger effect = lower value, cell number ratio, induced over uninduced
[7] = measured here: relative caspase fold change +Dox/-Dox
[8] = measured here: total cells with miR-34 induction, stronger effect = lower value
[9] = measured here: total cells without miR-34 induction
[10] = MELAS cybrid survival, CellTiter-Glo 48 h, stronger effect = higher value
[11] = Rieske KO mouse fibroblast survival, CellTiter-Glo 72 h

Row | SMILES | parasite load remaining [1] | viability [1] | fold change [2, 6] | fold change [2, 7] | cell count [2, 8] | cell count [2, 9] | z-score [3, 10] | z-score [3, 11] | remaining NAD [4] | z-score [5]
1 | CO[C@@]1(NC(=O)C2SC(=C(C(N)=O)C(=O)O)S2)C(=O)N2C(C(=O)O)=C(CSc3nnnn3C)CS[C@@H]21 (stereo partly specified) | 165% (inactive) and 73.4% (inactive) | 107% and 73.9% | 0.873 (inactive) | 1.71 | 8700 | 9980 | -0.492 (inactive) | -0.132 | 10 nM (inactive) | 
2 | OCCNc1ncnc2oc(-c3ccccc3)c(-c3ccccc3)c12 |  |  | 0.989 (inactive) | 0.446 | 5100 | 5160 | 0.83 | 7.8 |  | -1.23 (inactive)
3 | Cc1ccc2c(C(=O)N3C[C@H]4CC[C@H]3C4)cc(-c3cnn(C(C)(C)C)c3)nc2c1 |  |  | 0.854 (inactive) | 1.66 | 6940 | 8130 | -0.72 (inactive) | 0.542 |  | 1.56 (inactive)
4 | C[C@]12CC[C@@H]3c4ccc(OS(=O)(=O)O)cc4CC[C@H]3[C@@H]1CCC2=O | 64.3% (inactive) and 61.4% (inactive) | 99.3% and 74.8% | 0.873 (inactive) | 0.967 | 9010 | 10300 | -0.105 (inactive) | -0.186 | 10 nM (inactive) | 
5 | CC(Nc1nc(N)nc2[nH]ncc12)c1ccc(Cl)cc1 (stereo unspecified) |  |  | 0.895 (inactive) | 1.28 | 7110 | 7940 | -0.461 (inactive) | -0.503 |  | -0.575 (inactive)
6 | CC(=O)NC(CCCN=C(N)N)C(=O)O (stereo unspecified) |  |  | 0.897 (inactive) | 0.717 | 8640 | 9630 | -1.33 (inactive) | -0.192 |  | 0.785 (inactive)
7 | Cn1nc(-c2cccnc2)c2[nH]c(-c3ccccc3OC(F)F)nc21 |  |  | 0.875 (inactive) | 0.925 | 6510 | 7440 | -1.45 (inactive) | 0.404 |  | 0.095 (inactive)
8 | CN(C)c1ccc(N=Nc2ccccc2C(=O)O)cc1 |  |  | 0.742 (inactive) | 0.761 | 2520 | 3400 | -1.2 (inactive) | 0.626 |  | -0.36 (inactive)
9 | CCOC(=O)c1cc2ccc(O)cc2oc1=O |  |  | 0.98 (inactive) | 0.374 | 10300 | 10500 | 0.534 (inactive) | -0.345 |  | 0.595 (inactive)
10 | CCCN1CCCCC1C(=O)Nc1c(C)cccc1C (stereo unspecified) |  |  | 0.891 (inactive) and 0.942 (inactive) | 1.17 and 1.76 | 9320 and 9310 | 10500 and 9880 | 0.0955 (inactive) | -0.512 |  | 0.57 (inactive)
11 | NS(=O)(=O)c1ccc(C(=O)NCCn2cccn2)cc1 |  |  | 0.945 (inactive) | 1.97 | 9500 | 10100 | -0.281 (inactive) | -0.563 |  | -0.555 (inactive)
12 | OCCCc1cn(C2CCN(c3nn4cnnc4c4ccccc34)CC2)nn1 |  |  | 0.902 (inactive) | 1.35 | 8970 | 9940 | 0.105 (inactive) | -0.51 |  | -0.54 (inactive)
13 | Cc1c(CNC(=O)C(=O)c2c(-c3ccccc3)cc3ccccn23)cnn1C |  |  | 0.827 (inactive) | 2.08 | 7720 | 9330 | 0.665 (inactive) | -0.13 |  | 0.815 (inactive)
14 | COc1ccc(F)c(-c2cccc(N)n2)c1 |  |  | 0.864 (inactive) | 1.37 | 8940 | 10300 | -0.0723 (inactive) | -0.237 |  | -0.555 (inactive)
15 | CN1CCC(CN(C)Cc2ccc(-c3nc(-c4cccnc4)cc(=O)[nH]3)cc2)CC1 |  |  | 0.831 (inactive) | 1.62 | 8360 | 10100 | 0.139 (inactive) | 0.0765 |  | -0.51 (inactive)
16 | CCn1ncc2[nH]c(-c3cnn(C)c3-c3ccccc3)nc21 |  |  | 0.88 (inactive) | 1.89 | 8480 | 9640 | -0.346 (inactive) | -0.221 |  | -0.49 (inactive)
